Our source for the Potency and max activation values is PubChem BioAssay (Tox21).

SMILES strings stand for the structures. Values joined by “and” are separate entries in the source; they are usually repeats but may differ in a detail not shown here. Equal entries are not always repeated. Inconclusive results are not listed. The source holds several records for some structures; these can differ, active in one and inactive in another. Active and inactive are the calls of the source. Calls come from the whole dose curve; as a rule, active = well fitted curve in the direction sought with a large enough effect in the repeat runs; inconclusive = weak or mixed curves; inactive = no such curve, though single readings can be large; an effect the other way counts as inactive or inconclusive.

Test [1] can be described thus: Caspase-3/7 induction in HepG2 cells by small molecules, qHTS assay (AID 1346978). Note: nearly all actives have a fitted effect of over 15% in size. The method, boiled down:
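Caspase-3/7 induction was measured by Caspase-Glo 3/7 luminescence (30 min, room temperature) after a 17 hr compound exposure of wild-type HepG2 cells seeded at 2,000 per well and pre-incubated 5 hr.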
For orientation: In qHTS, concentration-response curves come from the screen itself.

The nature of test [2]: Caspase-3/7 induction in CHO-K1 cells by small molecules, qHTS cell viability counter screen (AID 1346979). Note: nearly all actives have a fitted effect of over 35% in size. Note: potency is the fitted concentration of half-maximal effect. The gist of the method: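 Wild-type CHO-K1 cells were seeded at 1,500 per well, rested 5hr at 37 C, then exposed to compounds in DMSO. After 16hr, CellTiter-Fluor reagent was added and fluorescence read 1hr later as the viability measure.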
Test [3] can be described thus: Caspase-3/7 induction in CHO-K1 cells by small molecules, qHTS assay (AID 1346980). Note: nearly all actives have a fitted effect of over 15% in size. The method, boiled down: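 Luminescent Caspase-Glo 3/7 read (30min, room temperature) quantified apoptosis induction. Cells were wild-type CHO-K1, treated with compound for 17hr at 37 C and 5% CO2.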
A short description of test [4]: Caspase-3/7 induction in HepG2 cells by small molecules, qHTS cell viability counter screen (AID 1346981). Note: nearly all actives have a fitted effect of over 30% in size. Note: potency is the fitted concentration of half-maximal effect. The method, boiled down:
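Cell viability is measured as a cytotoxicity counter screen alongside the Caspase-Glo 3/7 readout in identical wells. Wild-type HepG2 cells are treated with test compounds for 16 hr at 37 C before CellTiter-Fluor addition and a 1-hr incubation.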

Test [5] addresses Nuclear receptor subfamily 1 group I member 2 (Homo sapiens) (UniProt O75469). The experiment in a line: Human pregnane X receptor (PXR) small molecule agonists, qHTS assay (AID 1346982). Note: nearly all actives have a fitted effect of over 35% in size. Note: potency is the fitted concentration of half-maximal effect. The method, boiled down:
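Cells: HepG2 stably carrying PXR-Luc. Medium held 5% charcoal-stripped FBS. Compounds in DMSO added after 5 hr plating, incubated 24 hr, then luminescence quantified with ONE-Glo.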

The target of test [6] is Nuclear receptor subfamily 1 group I member 2 (Rattus norvegicus) (UniProt Q9R1A7). The experiment in a line: Rat pregnane X receptor (rPXR) activation by small molecules, qHTS assay (AID 1346983). Note: nearly all actives have a fitted effect of over 20% in size. The settings on record: rPXR luciferase reporter cells, One-Glo luminescence, 24 h; stronger effect = higher value. The method, boiled down:
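Luminescent readout (One-Glo luciferase, 30 min room temperature) followed 24 hr compound treatment at 37 C of rPXR cells plated 2,000 per well and preincubated 5hr; qHTS format with compounds delivered in DMSO.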

In test [7] the target is Nuclear receptor subfamily 1 group I member 2 (Homo sapiens) (UniProt O75469). In words: Human pregnane X receptor (PXR) activation by small molecules, qHTS assay (AID 1346985). Note: nearly all actives have a fitted effect of over 40% in size. Note: potency is the fitted concentration of half-maximal effect. The method, boiled down:
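DPX-2 cells (HepG2 co-transfected with a PXR response element and a CYP3A4-promoter luciferase construct) were seeded at 2,000 per well, rested 5 hr at 37C, then exposed to DMSO-dissolved compounds for 24 hr. Activation was read as luciferase luminescence.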

Test [8] deals with Cytochrome P450 2C19 (Homo sapiens) (UniProt P33261). In words: Cytochrome P450 Family 2 Subfamily C Member 19 (CYP2C19) small molecule antagonists: luciferase reporter qHTS assay (AID 1671197). Note: nearly all actives have a fitted effect of over 65% in size. Note: potency is the fitted concentration of half-maximal effect. The method, boiled down:
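P450-Glo CYP2C19 screening system; proluciferin substrate; DMSO compound stocks; 10 min RT preincubation; NADPH regeneration, 1 h at 37C; luciferin detection reagent, 20 min RT; luminescence as RLU.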
On the technique in general: Reporter assays use an easily measured gene product as a stand-in for the process of interest.

Test [9] deals with Cytochrome P450 2C9 (Homo sapiens) (UniProt P11712). In words: Cytochrome P450 Family 2 Subfamily C Member 9 (CYP2C9) small molecule antagonists: luciferase reporter qHTS assay (AID 1671198). Note: nearly all actives have a fitted effect of over 50% in size. Note: potency is the fitted concentration of half-maximal effect. The gist of the method:
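Enzyme-substrate mix preincubated with compound 10 min at room temperature; reaction started with NADPH regeneration solution, 1 h 37C. Luminescent luciferin product read after 20 min detection reagent.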

Test [10] deals with Cytochrome P450 1A2 (Homo sapiens) (UniProt P05177). The experiment in a line: Cytochrome P450 Family 1 Subfamily A Member 2 (CYP1A2) small molecule antagonists: luciferase reporter qHTS assay (AID 1671199). Note: nearly all actives have a fitted effect of over 50% in size. Note: potency is the fitted concentration of half-maximal effect. The method, boiled down: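 Compounds were incubated with CYP1A2 and a luminogenic proluciferin substrate for 10 min at room temperature before the reaction was started with NADPH regeneration solution. After 1 h, detection reagent was added and light output, proportional to CYP activity, was recorded.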

Test [11] has as its target Voltage-gated inwardly rectifying potassium channel KCNH2 (Homo sapiens) (UniProt Q12809). The experiment in a line: Human Ether-a-go-go-Related Gene (hERG) channel small molecule antagonists: fluorescence cell-based qHTS assay (AID 1671200).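 Note: hERG-expressing U2OS cells given a thallium stimulus after FluxOR II dye loading; series mostly up to about 77 µM; nearly all actives have a fitted effect of over 50% in size.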 The gist of the method: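 U2OS cells expressing the channel were plated at 1000 cells/well, incubated overnight at 37 C, then loaded with FluxOR II thallium-sensitive dye for 1 h at room temperature in the dark, with a further 10 min at room temperature before stimulation.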

For test [12], the target named is Cytochrome P450 2D6 (Homo sapiens) (UniProt P10635). The experiment in a line: Cytochrome P450 Family 2 Subfamily D Member 6 (CYP2D6) small molecule antagonists: luciferase reporter qHTS assay (AID 1671196). Note: nearly all actives have a fitted effect of over 50% in size. Note: potency is the fitted concentration of half-maximal effect. The method, boiled down: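 Enzyme and proluciferin substrate were first combined with test chemical for 10 min at room temperature. Adding NADPH regeneration solution started a 1 h reaction, stopped with luciferin detection reagent and read by luminescence 20 min later.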

Test [13] concerns the target Cytochrome P450 3A4 (Homo sapiens) (UniProt P08684). In words: Cytochrome P450 Family 3 Subfamily A Member 4 (CYP3A4) small molecule antagonists: luciferase reporter qHTS assay (AID 1671201). The gist of the method: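 P450-Glo CYP3A4 system with proluciferin substrate; compounds preincubated 10 min RT with enzyme-substrate mix, then NADPH regeneration added for 1 h RT. Detection reagent 20 min, luminescence read as relative luminescence units.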

Test [14] has as its target Nuclear receptor subfamily 1 group I member 2 (Homo sapiens) (UniProt O75469). The experiment in a line: CYP3A4 induction through human pregnane X receptor (PXR) by small molecules, qHTS assay (AID 1346984). Note: nearly all actives have a fitted effect of over 40% in size. The gist of the method: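 Quantitative HTS in DPX-2 cells, i.e. HepG2 transfected with PXR response element and CYP3A4-promoter luciferase. Compounds in DMSO incubated 24hr at 37C; then P450-Glo CYP3A4 substrate, 3uM final, 3hr; One-Glo luminescence.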
% is set by controls: 0 for no effect and ±100 for the full control effect.

Chain of Voltage-gated inwardly rectifying potassium channel KCNH2 (Homo sapiens) (Q12809 whole entry, looked up): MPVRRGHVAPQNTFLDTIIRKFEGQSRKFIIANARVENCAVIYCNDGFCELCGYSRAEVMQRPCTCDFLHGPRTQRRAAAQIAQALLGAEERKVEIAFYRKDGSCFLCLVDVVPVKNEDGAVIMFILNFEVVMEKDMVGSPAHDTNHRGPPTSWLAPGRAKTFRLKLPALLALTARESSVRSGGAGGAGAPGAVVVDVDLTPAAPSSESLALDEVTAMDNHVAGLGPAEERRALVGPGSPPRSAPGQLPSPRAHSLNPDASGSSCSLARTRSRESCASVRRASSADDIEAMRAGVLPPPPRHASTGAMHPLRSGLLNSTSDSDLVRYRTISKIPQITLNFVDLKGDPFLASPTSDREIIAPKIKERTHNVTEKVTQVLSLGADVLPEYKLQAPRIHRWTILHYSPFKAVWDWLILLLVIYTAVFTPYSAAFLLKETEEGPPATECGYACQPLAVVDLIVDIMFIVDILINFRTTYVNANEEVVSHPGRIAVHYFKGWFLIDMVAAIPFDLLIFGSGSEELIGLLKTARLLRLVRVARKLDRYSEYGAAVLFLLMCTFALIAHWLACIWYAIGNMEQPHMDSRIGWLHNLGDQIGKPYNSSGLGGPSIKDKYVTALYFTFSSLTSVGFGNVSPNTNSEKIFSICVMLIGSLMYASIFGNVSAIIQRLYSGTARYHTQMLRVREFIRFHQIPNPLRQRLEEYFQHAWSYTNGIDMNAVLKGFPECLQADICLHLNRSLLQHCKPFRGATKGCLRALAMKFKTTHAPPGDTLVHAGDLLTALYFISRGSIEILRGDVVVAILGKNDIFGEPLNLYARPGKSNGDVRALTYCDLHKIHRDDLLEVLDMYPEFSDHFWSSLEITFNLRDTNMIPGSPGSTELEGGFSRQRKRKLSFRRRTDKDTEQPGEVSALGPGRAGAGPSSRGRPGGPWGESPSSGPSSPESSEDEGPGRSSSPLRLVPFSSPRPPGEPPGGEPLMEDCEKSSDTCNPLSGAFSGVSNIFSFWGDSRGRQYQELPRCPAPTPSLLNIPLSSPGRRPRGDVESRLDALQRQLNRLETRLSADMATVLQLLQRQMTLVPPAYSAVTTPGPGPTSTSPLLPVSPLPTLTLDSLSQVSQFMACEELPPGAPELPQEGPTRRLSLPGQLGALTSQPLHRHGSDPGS
Chain of Cytochrome P450 2C19 (Homo sapiens) (P33261 whole entry, looked up): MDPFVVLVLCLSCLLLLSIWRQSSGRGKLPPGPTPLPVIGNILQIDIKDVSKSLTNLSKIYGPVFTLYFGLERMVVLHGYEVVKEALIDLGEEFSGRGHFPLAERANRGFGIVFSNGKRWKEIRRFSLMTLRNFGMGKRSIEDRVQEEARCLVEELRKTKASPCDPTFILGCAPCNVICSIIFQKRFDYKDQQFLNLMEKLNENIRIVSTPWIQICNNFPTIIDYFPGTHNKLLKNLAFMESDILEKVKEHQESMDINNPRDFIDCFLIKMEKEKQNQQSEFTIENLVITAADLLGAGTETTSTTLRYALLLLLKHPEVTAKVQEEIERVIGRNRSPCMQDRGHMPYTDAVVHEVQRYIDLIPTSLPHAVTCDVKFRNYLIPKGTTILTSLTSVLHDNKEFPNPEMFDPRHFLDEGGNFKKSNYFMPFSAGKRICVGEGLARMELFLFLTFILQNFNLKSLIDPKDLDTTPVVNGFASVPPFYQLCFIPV
Chain of Nuclear receptor subfamily 1 group I member 2 (Homo sapiens) (O75469 whole entry, looked up): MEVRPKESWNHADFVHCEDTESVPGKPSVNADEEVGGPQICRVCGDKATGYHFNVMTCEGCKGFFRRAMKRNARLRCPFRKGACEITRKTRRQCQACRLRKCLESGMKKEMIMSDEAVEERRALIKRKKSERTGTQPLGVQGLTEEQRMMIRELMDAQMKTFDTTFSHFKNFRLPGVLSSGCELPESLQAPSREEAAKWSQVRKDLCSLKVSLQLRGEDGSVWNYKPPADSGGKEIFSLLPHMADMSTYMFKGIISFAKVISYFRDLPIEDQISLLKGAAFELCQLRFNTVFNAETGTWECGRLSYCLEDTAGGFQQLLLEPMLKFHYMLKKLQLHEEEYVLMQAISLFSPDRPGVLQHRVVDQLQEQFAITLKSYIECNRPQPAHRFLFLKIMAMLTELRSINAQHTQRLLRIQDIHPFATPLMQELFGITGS
Chain of Cytochrome P450 2C9 (Homo sapiens) (P11712 whole entry, looked up): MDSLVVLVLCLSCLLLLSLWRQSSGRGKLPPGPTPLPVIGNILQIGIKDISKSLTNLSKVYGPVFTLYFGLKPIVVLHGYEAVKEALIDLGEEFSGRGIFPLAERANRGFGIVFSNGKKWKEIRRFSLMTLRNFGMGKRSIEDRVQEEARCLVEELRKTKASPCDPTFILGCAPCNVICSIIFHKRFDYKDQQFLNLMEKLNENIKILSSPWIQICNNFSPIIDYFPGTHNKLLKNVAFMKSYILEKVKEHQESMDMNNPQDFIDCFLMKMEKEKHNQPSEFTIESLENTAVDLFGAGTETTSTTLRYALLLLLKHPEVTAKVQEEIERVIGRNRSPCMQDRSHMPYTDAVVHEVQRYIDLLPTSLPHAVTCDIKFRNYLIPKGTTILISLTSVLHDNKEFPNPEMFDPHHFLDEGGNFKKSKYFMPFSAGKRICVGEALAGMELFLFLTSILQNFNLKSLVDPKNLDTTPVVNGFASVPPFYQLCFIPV
Chain of Nuclear receptor subfamily 1 group I member 2 (Rattus norvegicus) (Q9R1A7 whole entry, looked up): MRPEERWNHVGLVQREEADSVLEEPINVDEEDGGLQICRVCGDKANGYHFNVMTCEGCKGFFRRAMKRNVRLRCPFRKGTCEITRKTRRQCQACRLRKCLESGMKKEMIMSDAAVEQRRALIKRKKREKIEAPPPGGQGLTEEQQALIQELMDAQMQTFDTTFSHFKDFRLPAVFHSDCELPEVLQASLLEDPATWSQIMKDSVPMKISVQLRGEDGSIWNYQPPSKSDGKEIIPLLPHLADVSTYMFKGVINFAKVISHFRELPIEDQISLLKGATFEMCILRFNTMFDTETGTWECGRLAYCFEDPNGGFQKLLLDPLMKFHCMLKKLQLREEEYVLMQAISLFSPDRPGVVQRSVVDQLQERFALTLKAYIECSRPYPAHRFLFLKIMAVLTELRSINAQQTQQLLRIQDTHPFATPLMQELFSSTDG
Chain of Cytochrome P450 3A4 (Homo sapiens) (P08684 whole entry, looked up): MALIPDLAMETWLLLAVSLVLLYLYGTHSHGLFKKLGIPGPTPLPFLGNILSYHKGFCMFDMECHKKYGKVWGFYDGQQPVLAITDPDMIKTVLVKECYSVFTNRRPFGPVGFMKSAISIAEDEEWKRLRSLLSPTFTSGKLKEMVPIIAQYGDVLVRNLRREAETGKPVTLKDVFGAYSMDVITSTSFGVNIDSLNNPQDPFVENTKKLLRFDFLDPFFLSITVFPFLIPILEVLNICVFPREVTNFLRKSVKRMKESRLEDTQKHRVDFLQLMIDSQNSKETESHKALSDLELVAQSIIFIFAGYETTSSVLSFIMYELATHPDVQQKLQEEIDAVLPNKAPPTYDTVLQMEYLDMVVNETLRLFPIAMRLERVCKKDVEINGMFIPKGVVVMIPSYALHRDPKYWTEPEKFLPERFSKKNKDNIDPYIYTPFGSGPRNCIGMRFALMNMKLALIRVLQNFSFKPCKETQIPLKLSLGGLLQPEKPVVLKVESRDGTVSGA
Chain of Cytochrome P450 2D6 (Homo sapiens) (P10635 whole entry, looked up): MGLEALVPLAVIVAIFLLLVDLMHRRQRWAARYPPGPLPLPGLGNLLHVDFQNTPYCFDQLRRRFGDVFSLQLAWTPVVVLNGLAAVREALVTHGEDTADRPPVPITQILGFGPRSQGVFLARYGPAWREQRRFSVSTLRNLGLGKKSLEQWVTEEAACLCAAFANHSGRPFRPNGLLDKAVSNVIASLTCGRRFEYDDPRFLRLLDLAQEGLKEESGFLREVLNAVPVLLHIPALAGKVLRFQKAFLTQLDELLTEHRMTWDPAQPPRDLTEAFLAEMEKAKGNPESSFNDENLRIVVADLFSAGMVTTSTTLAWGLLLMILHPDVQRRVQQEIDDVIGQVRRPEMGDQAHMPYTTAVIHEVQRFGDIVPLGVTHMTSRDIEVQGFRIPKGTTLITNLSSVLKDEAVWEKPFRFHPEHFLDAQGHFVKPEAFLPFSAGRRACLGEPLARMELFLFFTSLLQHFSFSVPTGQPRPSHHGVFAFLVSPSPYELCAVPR
Chain of Cytochrome P450 1A2 (Homo sapiens) (P05177 whole entry, looked up): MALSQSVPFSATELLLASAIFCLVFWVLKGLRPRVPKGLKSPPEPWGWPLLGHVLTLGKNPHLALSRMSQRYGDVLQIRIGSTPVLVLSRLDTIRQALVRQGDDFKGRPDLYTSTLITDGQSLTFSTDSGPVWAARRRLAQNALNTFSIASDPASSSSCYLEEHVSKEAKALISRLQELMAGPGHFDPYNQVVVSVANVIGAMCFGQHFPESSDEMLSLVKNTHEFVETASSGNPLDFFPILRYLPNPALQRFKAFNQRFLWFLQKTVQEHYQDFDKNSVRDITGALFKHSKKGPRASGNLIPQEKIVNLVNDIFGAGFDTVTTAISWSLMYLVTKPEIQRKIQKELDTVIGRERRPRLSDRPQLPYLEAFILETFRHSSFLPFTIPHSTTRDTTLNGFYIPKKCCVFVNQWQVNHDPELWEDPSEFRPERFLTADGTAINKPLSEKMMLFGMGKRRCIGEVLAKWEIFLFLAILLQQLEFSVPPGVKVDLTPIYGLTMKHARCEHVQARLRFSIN

For the compound `Oc1ccc(Cl)cc1Cc1cc(Cl)ccc1O`, the Potency result in [1], in test [3], in test [7] and in test [11] was “inactive” each time. Besides, the Potency in test [2] is 44.1 µM (active) and 38.6 µM (active) and 29.8 µM (active); in test [4], 55.5 µM (active); in [5], 22.1 µM (active) and 27.3 µM (active); in test [8], 3.62 µM (active) and 2.83 µM (active) and 3.09 µM (active); in [9], 8.11 µM (active) and 5.64 µM (active) and 4.9 µM (active); in [10], 36.2 µM (active) and 39.9 µM (active) and 15.5 µM (active). For the same compound, the max activation in test [6] is -2.03% (inactive).

Regarding `COC(=O)/C=C/c1ccccc1`, the Potency entry in test [1], in test [2], in test [3], in test [4], in test [5] and in test [8] was “inactive” each time. Moreover, the Potency result in test [9], in test [11] and in [13] was “inactive” in each case. Further, the Potency is 35.6 µM (active) and inactive in test [12]; 15.9 µM (active) and 28.3 µM (active) in [10].

Take `O=S(=O)(O)c1ccc2nc(-c3ccccc3)[nH]c2c1`: the Potency entry in test [1], in test [2], in test [3], in test [4], in test [5] and in [14] was “inactive” in each case. Moreover, the Potency entry in test [7] and in [11] was “inactive” each time. The max activation in test [6] is -3.42% (inactive). The Potency in test [12] is 21.4 µM (active) and 13.8 µM (active); in test [8] it was 17 µM (active) and 9.77 µM (active); in test [9], 33.9 µM (active) and 19.5 µM (active); in test [10] it was 26.9 µM (active) and 19.5 µM (active).

In the case of `C#CC(C)(CC)OC(=O)c1ccccc1C(=O)O` (stereo not given), the Potency entry in test [1], in test [2], in test [3], in test [4], in test [5] and in test [12] was “inactive” in each case. Moreover, the Potency result in test [8], in [9], in test [10], in test [11] and in test [13] was “inactive” throughout.

For the compound `CC(C)CCOC(=O)c1ccc(N(C)C)cc1`, the Potency entry in test [1], in test [2], in [3], in [4], in test [5] and in [14] was “inactive” in each case. Also, the Potency entry in test [7], in test [12], in test [11] and in test [13] was “inactive” throughout. Also, the values for the Potency in test [8], in test [9] and in [10] were 4.9 µM (active), 8.71 µM (active) and 2.88 µM (active), respectively.

Take `CC1COC(=O)O1` (stereo not given): the Potency result in test [1], in test [2], in test [3], in [4], in [5] and in [12] was “inactive” in each case. Further, the Potency result in [8], in test [9], in test [10], in test [11] and in test [13] was “inactive” in each case.

On to `CC(=O)O[C@]1(C(C)=O)CC[C@H]2[C@@H]3C[C@H](C)C4=CC(=O)CC[C@]4(C)[C@H]3CC[C@@]21C`, for which the Potency entry in test [1], in [2], in test [3], in test [4], in test [14] and in test [12] was “inactive” in each case. In addition, the Potency result in [10] and in [11] was “inactive” each time. The Potency in test [5] is 5.44 µM (active); in test [7] it was 1.58 µM (active); in test [8], 15.9 µM (active); in test [9], 3.99 µM (active) and 13.8 µM (active).

As for `OCCN1CCNCC1`, the Potency entry in test [1], in test [2], in test [3], in test [4], in [5] and in [12] was “inactive” throughout. In addition, the Potency result in [8], in test [9], in [10], in [11] and in test [13] was “inactive” throughout.

`COc1ccc(COC(C)=O)cc1`: the Potency entry in test [1], in test [2], in test [3], in test [4], in [5] and in test [12] was “inactive” throughout. Further, the Potency entry in [9], in [11] and in test [13] was “inactive” in each case. The Potency in test [8] was 45.6 µM (active) and inactive; in test [10], 28.8 µM (active) and 44.8 µM (active).

As to `CC(=O)OCCOCCOCCOC(C)=O`, the Potency result in [1], in test [2], in [3], in test [4], in [5] and in [12] was “inactive” throughout. For the same compound, the Potency entry in [9], in [10], in [11] and in test [13] was “inactive” in each case. Also, the Potency in test [8] is 78.7 µM (active) and inactive.

For the compound `NCCCCCC(=O)O`, the Potency result in test [1], in [2], in [3], in [4], in [5] and in [14] was “inactive” in each case. Also, the Potency entry in [7], in test [12], in test [8], in test [9], in [10] and in [11] was “inactive” in each case. Further, the Potency entry in [13] is “inactive”. In test [6], the max activation was 1.85% (inactive).

Consider `CC(C)(O)CCC(C)(C)O`, for which the Potency result in test [1], in test [2], in [3], in [4], in test [5] and in test [12] was “inactive” throughout. Moreover, the Potency entry in test [8], in test [9], in test [10], in [11] and in test [13] was “inactive” in each case.

As for `Cc1occc(=O)c1OC(=O)C(C)C`, the Potency result in test [1], in [2], in [3], in [4], in test [5] and in test [12] was “inactive” throughout. Moreover, the Potency result in test [8], in test [9], in [10], in test [11] and in test [13] was “inactive” in each case.

Take `N[C@@H]1CONC1=O`: the Potency entry in [1], in test [2], in test [3], in [4], in test [5] and in test [14] was “inactive” in each case. Also, the Potency result in [7], in test [12], in test [8], in [9], in [10] and in test [11] was “inactive” throughout. The Potency result in test [13] was “inactive”. The max activation in [6] was -2.48% (inactive).
